# Laboratory results taken from PubChem BioAssay (NCI).
# This is part of a sample that, as a whole, favours compounds with a hit. Of some 83,000 tested, about 20% had one in any assay.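 96-well plates, one dose, 48 hours. Percent growth reported; active if below 10.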 Unmarked numbers belong to inactive results. Calls of active or inactive are those of the source.
# Test system: MCF7 breast
# Assay: NCI-60 one-dose screen, 48 h (100 = growth as untreated, 0 = no growth, -100 = all killed)
# Settings: 10 µM unless noted
row,SMILES,growth
1,CC(C)(C)c1cc(NC(=O)Nc2ccc(-c3cn4c5c(sc4n3)CCc3c[nH]cc3-5)cc2)no1,-6.97% (active)
2,NS(=O)(=O)c1ccc(Nc2nc(Nc3ccccc3)nc(N3N=C(c4ccc(Cl)cc4)CC3c3ccc(Cl)cc3)n2)cc1 (stereo not given),12.8%
3,COc1ccc2sc(NC(=O)CCCCCCNC(=O)C(O)(O)C(F)(F)F)nc2c1,9.01% (active)
4,N#C/C(=C\c1ccc(-c2ccc(Cl)cc2)o1)C(=O)Nc1ncc(Cc2ccc(Br)cc2)s1,30.5%
5,C#CCN(C)CCCOc1ccc(NCc2ccc(C(=O)NO)cc2)cc1Cl,18%
6,COc1ccc(C(=O)c2c(N)c(C#N)cn2-c2ccc(Cl)cc2Cl)cc1,99.4%
7,C/C(=N\NC(=O)/C=C/CC(=O)O)c1nnn(-c2ccc([N+](=O)[O-])cc2)c1C,97.8%
8,O=C(/C=C/c1ccc(F)cc1)Nc1cccc2cccnc12,6.92% (active)
9,COc1ccccc1N1CCN(C2=C(Cl)C(=O)c3ncccc3C2=O)CC1,36.9%
10,NS(=O)(=O)c1cccc(Nc2nc(SCC(=O)c3ccc(Cl)cc3)nc3c2CCC3)c1,82.9%
11,CN(C)c1cccc2c(S(=O)(=O)Nc3cccc(-c4csc(NC(=O)CCCCCN5CCN(CCO)CC5)n4)c3)cccc12,35.8%
12,O=c1nc(Nc2ccc([N+](=O)[O-])cc2O)sc2ccccc12,18.1%
13,NC1C2CCC1CN(c1cnc(C(=O)Nc3cc(F)cc4cccnc34)cn1)C2 (stereo not given),3.24% (active)
14,COc1ccc(C2CC(c3cccc(OCCCCOc4cccc(C5=NOC(c6ccc(OC)cc6)C5)c4)c3)=NO2)cc1 (stereo not given),15%
15,CCc1cc2c(cc1Cl)nc1c(=O)[nH]c(=O)nc-1n2CCOCC(C)(C)C,58.2%
16,Clc1ccc2[nH]cc(-c3nn4cc(-c5ccncc5)nc4s3)c2c1,24.2%
17,CN1CCN(c2ccc(Nc3nc(NCCNS(=O)(=O)c4ccc5ccccc5c4)c4sccc4n3)cc2)CC1,32.9%
18,CC(C)[C@H]1c2[nH]c3ccccc3c2C[C@H]2C(=O)N(CCCCCCC(=O)NO)CC(=O)N12,59.5%
19,O=C(Nc1ccccc1)Nc1nc2ccc([N+](=O)[O-])cc2[nH]1,53.7%
20,N#Cc1c(-c2cccs2)cc(-c2cnccn2)nc1SCC(=O)N/N=C/c1ccncc1,92.5%

row,SMILES,growth
1,O=C(/C=C/c1ccccc1)c1cccc(O)c1,14%
2,O=C1[C@@H]2Cc3c([nH]c4ccccc34)[C@H](c3ccc(Br)cc3)N2C(=O)CN1C1CCN(Cc2c(Cl)cccc2Cl)CC1,68.3%
3,COc1cccc2c1C=CC1(O2)Oc2cccc(OC)c2C=C1C (stereo not given),13.1%
4,CCN(CC)c1ccc(/C=N/NC(=O)c2ccc(NS(C)(=O)=O)cc2)cc1,9.25% (active)
5,N#Cc1nc(-c2ccc(Cl)cc2)oc1N1CCC(S(=O)(=O)N2CCOCC2)CC1,94.3%
6,O=C(CCCCCC/C=C\c1csc(Br)n1)NO,73.1%
7,COc1ccc(OC)c(NC(=O)CCCCCCNC(=O)C(O)(O)C(F)(F)F)c1,36.9%
8,NCCNC(=O)c1cccc(COc2ccccc2NC(=O)c2cc(Br)c(Br)[nH]2)c1,16.9%
9,C#CCOc1ccccc1C(OC(=O)c1ccccc1)C(=O)NC(C)(C)C(C)(C)C (stereo not given),79.9%
10,O=C(CSc1nc2ccccc2c(=O)n1CCc1ccccc1)Nc1ccc(S(=O)(=O)Nc2ccc(Cl)nn2)cc1,79.7%
11,O=C1CSC(c2cn(-c3ccccc3)nc2-c2ccc(Cl)cc2)N1c1ccccc1 (stereo not given),83.5%
12,COc1ccc2c(c1)c(-c1nn3cc(-c4ccncc4)nc3s1)cn2C,19.3%
13,O=C(/C=C/c1cc(Cl)ccc1Cl)Nc1ncc(Cc2ccc(Cl)cc2)s1,16.2%
14,CC1=C(C)C(=O)C(Nc2cccc(C)c2)=C(Br)C1=O,75.7%
15,COc1ccc(Cn2cc(C#N)c(N)c2C(C)=O)cc1,90.4%
16,Cn1ncc2ncc(-c3ccc4ncc(C#N)c(N5CCc6cc(F)c(Cl)cc65)c4c3)cc21,9.79% (active)
17,Cc1ccc2c(n1)C(=O)C(Cl)=C(Nc1ccc(C(F)(F)F)cc1)C2=O,-56.1% (active)
18,CSc1ccc(/C(=N/N=C(N)N)c2ccc(F)cc2)cc1,5.11% (active)
19,CC(=O)OC[C@@]12Oc3c(cccc3-c3ccc(O)c4c3O[C@]3(COC(C)=O)C(=C4O)C(=O)C[C@H](C)[C@@H]3OC(C)=O)C(O)=C1C(=O)C[C@H](C)[C@@H]2OC(C)=O,5.84% (active)
20,CCCCOc1ccc(S(=O)(=O)N2CCN(c3nc(C)cc(N4CCOCC4)n3)CC2)cc1,76.9%

# Test system: HCT-116 colon
# Assay: as above
# Settings: 10 µM unless noted
row,SMILES,growth
1,CC(C)(C)c1cc(NC(=O)Nc2ccc(-c3cn4c5c(sc4n3)CCc3c[nH]cc3-5)cc2)no1,23.2%
2,NS(=O)(=O)c1ccc(Nc2nc(Nc3ccccc3)nc(N3N=C(c4ccc(Cl)cc4)CC3c3ccc(Cl)cc3)n2)cc1 (stereo not given),14.1%
3,COc1ccc2sc(NC(=O)CCCCCCNC(=O)C(O)(O)C(F)(F)F)nc2c1,0.844% (active)
4,N#C/C(=C\c1ccc(-c2ccc(Cl)cc2)o1)C(=O)Nc1ncc(Cc2ccc(Br)cc2)s1,-33% (active)
5,C#CCN(C)CCCOc1ccc(NCc2ccc(C(=O)NO)cc2)cc1Cl,10.7%
6,COc1ccc(C(=O)c2c(N)c(C#N)cn2-c2ccc(Cl)cc2Cl)cc1,97.7%
7,C/C(=N\NC(=O)/C=C/CC(=O)O)c1nnn(-c2ccc([N+](=O)[O-])cc2)c1C,97.9%
8,O=C(/C=C/c1ccc(F)cc1)Nc1cccc2cccnc12,95.9%
9,COc1ccccc1N1CCN(C2=C(Cl)C(=O)c3ncccc3C2=O)CC1,27.1%
10,NS(=O)(=O)c1cccc(Nc2nc(SCC(=O)c3ccc(Cl)cc3)nc3c2CCC3)c1,95.7%
11,CN(C)c1cccc2c(S(=O)(=O)Nc3cccc(-c4csc(NC(=O)CCCCCN5CCN(CCO)CC5)n4)c3)cccc12,36.2%
12,O=c1nc(Nc2ccc([N+](=O)[O-])cc2O)sc2ccccc12,20.2%
13,NC1C2CCC1CN(c1cnc(C(=O)Nc3cc(F)cc4cccnc34)cn1)C2 (stereo not given),15.8%
14,COc1ccc(C2CC(c3cccc(OCCCCOc4cccc(C5=NOC(c6ccc(OC)cc6)C5)c4)c3)=NO2)cc1 (stereo not given),-21.9% (active)
15,CCc1cc2c(cc1Cl)nc1c(=O)[nH]c(=O)nc-1n2CCOCC(C)(C)C,73.3%
16,Clc1ccc2[nH]cc(-c3nn4cc(-c5ccncc5)nc4s3)c2c1,10.8%
17,CN1CCN(c2ccc(Nc3nc(NCCNS(=O)(=O)c4ccc5ccccc5c4)c4sccc4n3)cc2)CC1,14.7%
18,CC(C)[C@H]1c2[nH]c3ccccc3c2C[C@H]2C(=O)N(CCCCCCC(=O)NO)CC(=O)N12,59.2%
19,O=C(Nc1ccccc1)Nc1nc2ccc([N+](=O)[O-])cc2[nH]1,39.4%
20,N#Cc1c(-c2cccs2)cc(-c2cnccn2)nc1SCC(=O)N/N=C/c1ccncc1,101%

row,SMILES,growth
1,O=C(/C=C/c1ccccc1)c1cccc(O)c1,80%
2,O=C1[C@@H]2Cc3c([nH]c4ccccc34)[C@H](c3ccc(Br)cc3)N2C(=O)CN1C1CCN(Cc2c(Cl)cccc2Cl)CC1,78.8%
3,COc1cccc2c1C=CC1(O2)Oc2cccc(OC)c2C=C1C (stereo not given),14%
4,CCN(CC)c1ccc(/C=N/NC(=O)c2ccc(NS(C)(=O)=O)cc2)cc1,21.3%
5,N#Cc1nc(-c2ccc(Cl)cc2)oc1N1CCC(S(=O)(=O)N2CCOCC2)CC1,101%
6,O=C(CCCCCC/C=C\c1csc(Br)n1)NO,52.5%
7,COc1ccc(OC)c(NC(=O)CCCCCCNC(=O)C(O)(O)C(F)(F)F)c1,7.1% (active)
8,NCCNC(=O)c1cccc(COc2ccccc2NC(=O)c2cc(Br)c(Br)[nH]2)c1,20.2%
9,C#CCOc1ccccc1C(OC(=O)c1ccccc1)C(=O)NC(C)(C)C(C)(C)C (stereo not given),60.5%
10,O=C(CSc1nc2ccccc2c(=O)n1CCc1ccccc1)Nc1ccc(S(=O)(=O)Nc2ccc(Cl)nn2)cc1,93.4%
11,O=C1CSC(c2cn(-c3ccccc3)nc2-c2ccc(Cl)cc2)N1c1ccccc1 (stereo not given),95.4%
12,COc1ccc2c(c1)c(-c1nn3cc(-c4ccncc4)nc3s1)cn2C,55.1%
13,O=C(/C=C/c1cc(Cl)ccc1Cl)Nc1ncc(Cc2ccc(Cl)cc2)s1,2.67% (active)
14,CC1=C(C)C(=O)C(Nc2cccc(C)c2)=C(Br)C1=O,76.9%
15,COc1ccc(Cn2cc(C#N)c(N)c2C(C)=O)cc1,108%
16,Cn1ncc2ncc(-c3ccc4ncc(C#N)c(N5CCc6cc(F)c(Cl)cc65)c4c3)cc21,53.1%
17,Cc1ccc2c(n1)C(=O)C(Cl)=C(Nc1ccc(C(F)(F)F)cc1)C2=O,1.42% (active)
18,CSc1ccc(/C(=N/N=C(N)N)c2ccc(F)cc2)cc1,6.25% (active)
19,CC(=O)OC[C@@]12Oc3c(cccc3-c3ccc(O)c4c3O[C@]3(COC(C)=O)C(=C4O)C(=O)C[C@H](C)[C@@H]3OC(C)=O)C(O)=C1C(=O)C[C@H](C)[C@@H]2OC(C)=O,10.8%
20,CCCCOc1ccc(S(=O)(=O)N2CCN(c3nc(C)cc(N4CCOCC4)n3)CC2)cc1,-1.17% (active)
